This is an account of results in paper PMC4336329 (PLoS ONE, 2015).

Structures are written as SMILES. Hit rate of the full screen: of about 310,000 compounds, about 14,000 (4.5%) showed an effect of 50% or more. Effects have a minus sign here. The full list was thinned out, with strong results kept by preference.
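Further: peak tail current of the secondary pulse compared with the same well before compound.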

human ether-à-go-go-related gene (hERG) potassium channel, sequence (Q12809 whole entry, looked up): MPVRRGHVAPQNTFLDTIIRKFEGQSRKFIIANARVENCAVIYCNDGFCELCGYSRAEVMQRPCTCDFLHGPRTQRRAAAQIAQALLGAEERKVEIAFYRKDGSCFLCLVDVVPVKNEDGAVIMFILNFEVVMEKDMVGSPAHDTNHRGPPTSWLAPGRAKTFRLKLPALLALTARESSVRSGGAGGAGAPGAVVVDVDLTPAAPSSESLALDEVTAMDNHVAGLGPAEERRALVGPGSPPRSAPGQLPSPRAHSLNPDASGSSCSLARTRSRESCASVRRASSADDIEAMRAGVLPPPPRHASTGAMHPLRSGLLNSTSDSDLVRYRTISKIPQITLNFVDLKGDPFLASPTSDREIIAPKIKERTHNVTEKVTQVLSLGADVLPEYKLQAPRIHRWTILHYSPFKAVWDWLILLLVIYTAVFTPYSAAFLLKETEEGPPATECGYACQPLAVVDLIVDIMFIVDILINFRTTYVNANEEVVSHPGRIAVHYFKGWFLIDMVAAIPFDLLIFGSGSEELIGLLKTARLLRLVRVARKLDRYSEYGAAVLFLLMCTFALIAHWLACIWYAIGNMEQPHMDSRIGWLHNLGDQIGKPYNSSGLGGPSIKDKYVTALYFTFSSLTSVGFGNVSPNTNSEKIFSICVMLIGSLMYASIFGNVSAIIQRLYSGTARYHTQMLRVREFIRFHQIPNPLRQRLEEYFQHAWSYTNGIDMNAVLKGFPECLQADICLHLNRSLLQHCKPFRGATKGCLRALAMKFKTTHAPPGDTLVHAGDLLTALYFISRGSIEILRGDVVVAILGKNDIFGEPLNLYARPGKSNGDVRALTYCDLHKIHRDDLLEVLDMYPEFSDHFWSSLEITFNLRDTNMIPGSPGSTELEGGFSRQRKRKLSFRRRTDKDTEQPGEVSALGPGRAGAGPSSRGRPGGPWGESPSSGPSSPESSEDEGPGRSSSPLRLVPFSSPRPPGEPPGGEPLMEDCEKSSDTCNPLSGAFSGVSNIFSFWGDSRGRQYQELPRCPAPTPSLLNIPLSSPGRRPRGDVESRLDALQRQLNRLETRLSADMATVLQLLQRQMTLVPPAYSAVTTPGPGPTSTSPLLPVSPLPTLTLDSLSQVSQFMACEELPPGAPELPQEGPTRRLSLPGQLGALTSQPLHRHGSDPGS

The assay has as its target human ether-à-go-go-related gene (hERG) potassium channel (human, UniProt Q12809). In words: primary screen, population patch clamp on CHO cells stably expressing hERG; higher = less effect of the substance.
Turning to `COc1ccc(OC)c(NC(=O)CCN2CCN(c3ccccc3F)CC2)c1`, the “hERG current change (%, negative = inhibition) at 10uM” value came out at -22.1%.
The value for `Cn1c(=O)[nH]c(=O)c2c1nc(Br)n2CCSc1nc2ccccc2o1` was -1.02%; that for `Cc1ccc(S(=O)(=O)Oc2ccc(/C=N/NC(=O)c3c(Cl)cnn3C)cc2)cc1` was -8.14%; that for `O=C(NCc1cccnc1)c1ccc(Br)s1` was -16.9%.
The value for `COc1ccc(C(C)=O)cc1COC(=O)CNC(=O)c1cc(C)cc(C)c1` was -11.7%.
For `CC1CCCN(C(=O)C2CCC(CNc3c(N4CCCCC4)c(=O)c3=O)CC2)C1` (stereo not drawn), the “hERG current change (%, negative = inhibition) at 10uM” value is on record as -8.22%.
The value for `Cc1cc(C(=O)NC2CC(C)(C)Cc3c2cnn3-c2cccc(F)c2)n(C)n1` (stereo not drawn) was -32.6%; that for `O=C(/C=C/c1ccc(S(=O)(=O)N2CCOCC2)cc1)NCc1ccccc1` was -4.31%.
In the case of `COc1ccc(OC)c(C2=Nn3c(nnc3-c3ccco3)SC2)c1`, the “hERG current change (%, negative = inhibition) at 10uM” value is reported as -12.6%.
To `O=C1OCCN1C(=O)[C@H]1[C@H](c2ccc(Cl)cc2)C(c2cccc(Cl)c2)=NN1c1ccccc1` belongs 14%.
`CCN(CC)CCSc1nc2ccccc2n1Cc1ccccc1.Cl`: the “hERG current change (%, negative = inhibition) at 10uM” value was -74.1%.
On to `CCCCCCCN1C(N(C)C)=NC[C@@H]1Cc1ccccc1`, for which the “hERG current change (%, negative = inhibition) at 10uM” value is -80.1%.
To `O=C(CSc1ncnc2c1cnn2-c1cccc(Cl)c1)NCC1CCCO1` (stereo not drawn) belongs 7.88%; to `Cc1ccc(C2(c3ccc(C)cc3)CC2C(=O)Nc2ccc([N+](=O)[O-])cc2O)cc1` (stereo not drawn), -2.42%.
The value for `CCOC(=O)c1c(NC(=S)Nc2ccccc2)sc(C)c1C` was 4.49%; that for `O=C(NCCO)c1cc([N+](=O)[O-])cc2c1C=Cc1ccccc1O2` was -31.4%; that for `Cc1ccc(N(Cc2ccccc2)C(=O)c2cccc(S(=O)(=O)N3CC(C)OC(C)C3)c2)cc1` (stereo not drawn) was -7.01%.
The value for `CC[C@@H](C)[C@H](NC(=O)Cc1c(C)c2cc3c(C)coc3c(C)c2oc1=O)C(=O)O` was 6.21%.
Turning to `COc1cc(Cl)ccc1NC(=O)COc1ccccc1C(=O)N1CCN(c2ccc(O)cc2)CC1`, the “hERG current change (%, negative = inhibition) at 10uM” value is given as -53.9%.
Consider `COc1cccc(/C=N/Nc2cc(Cl)nc(C)n2)c1O`, for which the “hERG current change (%, negative = inhibition) at 10uM” value is 20.8%.
The value for `Cc1ccc(C)c(N2CCN(C(=O)C3CCCN(c4ncnc5c4nc4n5CCCCC4)C3)CC2)c1` (stereo not drawn) was -33.6%.
To `CCn1c2ccccc2c2cc(NC(=O)c3cccc(OC)c3)ccc21` belongs 13.9%.
The value for `COc1ccc(C(=O)Nc2ccccc2C(=O)N2CCCCCC2)cc1OC` was -10.5%; that for `Cc1ccc(/C=C/C(=O)c2ccccc(=O)c2O)cc1C` was -24.6%; that for `COc1cc(CN(C)CC2CCCN(CCc3ccccc3F)C2)cc(Cl)c1OC` (stereo not drawn) was -69.8%.
As for `Cc1cc(C(=O)OCC(=O)N2CCN(C(=O)c3ccco3)CC2)c(C)n1-c1ccc(F)cc1`, the “hERG current change (%, negative = inhibition) at 10uM” value was -66.4%.
To `COc1cccc(C2=CC(c3ccccc3)n3ncnc3N2)c1` (stereo not drawn) belongs -2.39%; to `O=C(CSc1nnc(-c2ccco2)o1)NC1CC2CCC1C2` (stereo not drawn), -2.05%.
To `O=C(COc1ccc(Cl)cc1Cl)N/N=C1\CCCc2ccccc21` belongs 2.52%.
On to `O=c1c2[nH]c3ccc(Br)cc3c2ncn1CCCn1ccnc1`, for which the “hERG current change (%, negative = inhibition) at 10uM” value is -64.4%.
To `Fc1ccc(C2c3[nH]c4ccccc4c3CCN2CCCn2cccn2)cc1` (stereo not drawn) belongs -70.1%; to `Cn1cnnc1SCc1ccc(C(=O)N/N=C/c2cccs2)cc1`, 4.87%.
To `CCCCCC(O)(CCN1CCCCC1)c1ccc(OCC)cc1.Cl` (stereo not drawn) belongs -77.1%.
